# Compound activity: PubChem, National Center for Advancing Translational Sciences (NCATS)
# A selection: hits, their analogues and other compounds. The true share with any hit is near 7.5%.
# ELG1 genotox – genotoxicity induction in ELG1-luciferase HEK293T cells; HEK293T ELG1-luciferase reporter, luminescence, 16 h; Potency, µM (top dose mostly 46 µM), without a hit: at the top dose activity change, positive = activation, actives largely listed as activators; 1.3% of 330,000 active; AID 504466; also: % of control where 0% means no effect; nearly all actives have a fitted effect of over 60% in size
#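 16 hr compound incubation (37 °C, 5% CO2) of HEK293T cells carrying luciferase-tagged ELG1; luciferase then measured by ONE-Glo luminescence after 30 min at RT.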
# KinaseGlo FLuc – counter-screen: inhibitors of Kinase-Glo firefly luciferase | Q27757 | Kinase-Glo luciferase, ATP luminescence, 8 min | Potency, µM (series often up to 38.3 µM), without a hit: top-dose activity change, negative = inhibition, most hits filed as inhibitors | 0.28% of 200,000 active | AID 1379; also: % is scaled to controls: 0 for no effect and ±100 for the full control effect; nearly all actives have a fitted effect of over 60% in size
#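 Light output from Kinase-Glo luciferase with luciferin and 10 uM ATP in 50 mM imidazole pH 7.2, KCl, MgCl2, Tween 20, BSA; compound pin-delivered, 8-min ambient incubation, then luminescence read.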
# FLuc modulator – inhibits or activates purified firefly luciferase, miR-21 counter-screen. P08659. purified FLuc, Km substrates, luminescence inhibition. Potency, µM (highest dose often 57.5 µM), for inactives: at the top dose activity change, negative = inhibition, actives largely listed as inhibitors. 6.9% of 360,000 active. AID 588342;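 also: plate controls were vehicle for no effect and reference inhibitor for full effect; nearly all actives have a fitted effect of over 55% in size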
# Target sequence (P08659 whole entry, looked up): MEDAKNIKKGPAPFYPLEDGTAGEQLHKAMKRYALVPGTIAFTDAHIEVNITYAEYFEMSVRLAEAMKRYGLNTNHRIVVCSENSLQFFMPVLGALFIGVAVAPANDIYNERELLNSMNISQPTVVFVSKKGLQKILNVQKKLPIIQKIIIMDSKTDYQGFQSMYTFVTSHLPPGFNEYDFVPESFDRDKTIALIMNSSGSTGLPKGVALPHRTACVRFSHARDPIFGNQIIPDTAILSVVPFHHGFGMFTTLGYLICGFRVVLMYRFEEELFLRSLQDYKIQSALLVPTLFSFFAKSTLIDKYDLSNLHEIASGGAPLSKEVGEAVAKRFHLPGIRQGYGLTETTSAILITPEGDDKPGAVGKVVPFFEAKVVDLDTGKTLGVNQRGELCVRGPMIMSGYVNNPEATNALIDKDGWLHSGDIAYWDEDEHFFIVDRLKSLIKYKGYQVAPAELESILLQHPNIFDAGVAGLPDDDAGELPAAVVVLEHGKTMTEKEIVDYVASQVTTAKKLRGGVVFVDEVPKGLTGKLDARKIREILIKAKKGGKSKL
#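 Purified P. pyralis luciferase (10nM final) with 10uM D-luciferin and 10uM ATP (Km levels) in 50mM Tris acetate pH 7.5, 10mM Mg acetate, 0.01% Tween-20, 0.05% BSA; qHTS 6-point titration, ~60 µM downward; luminescence read.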
# SMN2 splice enh – increases expression of the SMN2 splice variant; HEK293 SMN2-luciferase splicing reporter, luminescence, 30-36 h; 2.8% of 210,000 active; Potency, µM (doses to about 46.1 µM), for the others: top-dose activity change, positive = activation, actives largely listed as activators; also: % of control where 0% means no effect; nearly all actives have a fitted effect of over 55% in size
#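 HEK293 cells carry an SMN2 […]–luciferase reporter in which exon 7 inclusion puts luciferase in frame. Cells were plated 10-12 h before compound addition, then incubated 30-36 h at 37C. ONE-Glo luminescence was read; sodium butyrate at 4.5 mM final served as control.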
# Rab9 prom act – activators of Rab9 promoter | Huh7 Rab9 promoter-luciferase reporter, luminescence, 24 h | Potency, µM (titrated, usually from 9.22 µM), for inactives: at the top dose activation, negative = inhibition, most hits filed as activators | 2.8% of 320,000 active | AID 485297; also: % of control where 0% means no effect; nearly all actives have a fitted effect of over 60% in size
#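 Using Huh7 cells stably transfected with Rab9 promoter–luciferase, compounds were incubated 24 h at 37 °C, 5% CO2; luciferase luminescence was read 10 min after reagent addition.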
# NPC1 promoter act – activates the NPC1 promoter; 2.4% of 320,000 active; Potency, µM (series often up to 9.22 µM), for the others: top-dose activation, most hits filed as activators; Huh7 NPC1 promoter luciferase reporter, 24 h; also: % of control where 0% means no effect; nearly all actives have a fitted effect of over 60% in size
#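 Luminescence from an NPC1 promoter-driven luciferase reporter in stably transfected Huh7 cells was measured after 24 h compound treatment at 37 °C, followed by 10 min ambient incubation with luciferase detection reagent.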
# Numbers without * were called inactive; ? = inconclusive; · = not tested or not shown; [ ] = another dose, or the depositor's remark. Calls follow the shape of the dose curve; as a rule, active = well fitted curve in the direction sought with a large enough effect; inconclusive = small, poorly fitted or top-dose-only effect, or another doubt; inactive = no such curve, though single readings can be large; an effect the other way counts as inactive or inconclusive. Potency is read from the fitted curve at half-maximal effect.
SMILES,ELG1 genotox,KinaseGlo FLuc,FLuc modulator,SMN2 splice enh,Rab9 prom act,NPC1 promoter act
Cc1ccccc1CNC(=O)CCCn1c(=O)c2cccn2c2ccccc21,·,·,0%,·,·,·
CCOC(=O)C(C(=O)OCC)N(C#N)c1nc(SC)nc(N(C)C)n1,-1%,2%,7%,-24%,4%,-2%
O=c1c(O)cc(C2Oc3cc(O)cc(O)c3CC2O)cc2c(C3Oc4cc(O)cc(O)c4CC3O)cc(O)c(O)c12 (stereo unspecified),·,-11%,·,-8%,·,·
COc1ccc(CN=C2NN=C(c3cccc(OC)c3)CS2)cc1,-7%,-4%,?,28µM*,?,28%
Cc1cccc(NC(=O)Nc2ccc(S(=O)(=O)Nc3onc(C)c3C)cc2)c1,3%,·,17µM*,·,?,23%
FC(F)(F)c1nc2cc3nc4ccccc4[nH]c3cc2n1,0%,·,24µM*,·,?,?
COC(=O)Cc1c(C)c2ccc(OC(C)C)cc2oc1=O,18%,·,15µM*,·,3.2µM*,?
Cc1cc(C)n2cc(COc3ccc4ccccc4c3)nc2n1,?,13%,2.4µM*,13µM*,1.1µM*,1.8µM*
COc1cc(/C=C2\C(=O)N(C)C(=S)N2C)ccc1O,-2%,0%,-13%,7%,-5%,0%
Cc1cccc(CCNC(=O)c2cccc(N3CCCC3=O)c2)c1,?,·,11µM*,·,2.5µM*,1.4µM*
CC(C(=O)Nc1cccc(S(=O)(=O)N2CCOCC2)c1)N1CCN(c2ccc(F)cc2)CC1 (stereo unspecified),-3%,-3%,-1%,-28%,-4%,-3%
O=C(CSc1ccc(-c2ccccc2)nn1)Nc1ccc2c(c1)OCCO2,?,-1%,11µM*,16µM*,?,21%
C=Cc1ccc(Cn2c(C)c(CNCCc3ccc(OCC)cc3)c(C(=O)O)c2C)cc1,·,·,-8%,-4%,·,·
C=CCN(C(=O)c1csnn1)C(C(=O)NC1CCCC1)c1ccc(F)cc1 (stereo unspecified),1%,·,2%,·,2%,-7%
COc1cc(OC)cc(-c2sc3ccc(OC)cc3c2C#CC2(N)CCCCC2)c1,-4%,·,·,·,·,·
O=C(N/N=C/c1ccc(F)cc1)c1cccc(NC(=O)c2ccc(F)cc2)c1,-10%,·,8.5µM*,·,?,23%
COc1ccc(-c2noc(CN(C(=O)Cc3ccc(C)cc3)C(C)C)n2)cc1,·,·,2%,-41%,·,·
COc1ccc(CCNC(=O)COC(=O)c2ccccn2)cc1,2%,·,·,·,·,·
CNC(=O)c1ccc(Nc2nc(-c3ccccc3)nc3ccccc23)cc1,-16%,·,?,·,16%,16%
CN(CCOc1ccccc1)C(=S)Nc1ccc(OC(F)F)cc1,-2%,·,-1%,·,-1%,2%
COc1ccc(Cn2c(CO)cnc2SCc2ccc(C)cc2)cc1,·,·,17µM*,·,·,·
O=C(COC(=O)C12CC3CC(CC(O)(C3)C1)C2)Nc1ccc(Cl)cc1F,?,·,7.6µM*,·,1.3µM*,?
COc1ccc(Nc2nc(N)c3cc(OC)c(OC)cc3n2)cc1,·,·,15µM*,11%,·,·
Cc1ccccc1CN(C)CC(=O)NC(C)CCc1ccccc1 (stereo unspecified),-2%,1%,-2%,10%,1%,-6%
N/C(=N\OC(=O)c1ccc(F)cc1)c1nonc1N,4%,11µM*,1.5µM*,11%,-8%,-2%
SMILES,ELG1 genotox,KinaseGlo FLuc,FLuc modulator,SMN2 splice enh,Rab9 prom act,NPC1 promoter act
Cc1cc(C)c2nc3s/c(=C/c4ccccc4)c(=O)n3c2c1,3%,-1%,?,-2%,1.3µM*,?
Cc1csc(NC(=O)c2cnc3ccccc3n2)n1,?,·,2.4µM*,·,?,?
CCOc1ccc(-n2nnnc2-c2nc3ccccc3s2)cc1,18µM*,-5%,2.1µM*,-55%,2.5µM*,?
C=Cc1ccc(Cn2c(=O)n(-c3ccc(C)cc3)c(=O)c3c2c2cc(OC)ccc2n3C)cc1,·,·,1%,·,·,·
COc1ccc(C(=O)NCc2ccc(-c3nc4ccccc4s3)cc2)cc1,-1%,-1%,2.4µM*,-6%,22%,24%
Cc1ccc(C)c(NC(=O)c2cnn(-c3ccccc3)c2C)c1,6%,·,21µM*,·,?,30%
CCOc1ccc(NC(=O)CCc2c(C)nn(-c3ccc(N4CCCCC4)nn3)c2C)cc1,?,·,2.7µM*,·,2.8µM*,?
O=C(c1cc(COc2c(F)cccc2F)on1)N1C[C@H]2CC[C@H]1C2,12µM*,·,12µM*,·,1.6µM*,3.2µM*
Cc1cc(C(=O)CSc2cccc[n+]2[O-])c(C)n1-c1ccc(Br)cc1,?,-1%,15µM*,-42%,24%,26%
O=C(N/C=C/c1ccco1)NCc1ccccc1,0%,1%,-10%,7%,1%,-2%
CCOc1ccccc1C(=O)Nc1ccc(S(=O)(=O)N2CCOCC2)cc1,2%,-1%,6%,2%,2%,-1%
Cc1nc(-c2coc3c(O)c(O)ccc3c2=O)cs1,·,-16%,·,22µM*,·,·
O=C(Cn1c(=O)oc2ccccc21)Nc1ccc2c(c1)OCCO2,0%,6%,-10%,16%,-5%,-3%
O=c1[nH]c(-c2ccccc2)nc2sc(-c3ccccc3)cc12,?,1%,?,?,?,-11%
S=c1[nH]nc(-c2cc(-c3ccccc3)n[nH]2)n1/N=C/C=C/c1ccccc1,3%,·,6.7µM*,·,1%,-1%
COc1ccc(NC(=O)/C(C#N)=C\c2ccc(-c3cccc(C(=O)O)c3C)o2)cc1,-2%,·,8.5µM*,·,22%,7%
CCOc1ccc(CCNC(=O)CCc2cn(Cc3ccc(C)cc3)c3ccccc23)cc1,·,·,-8%,·,·,·
CCNC(=O)c1ccc2c(c1)sc1nc(-c3cccc(OC)c3)cn12,·,·,-8%,·,·,·
C/C(=N\NC(=O)c1cccc2ccccc12)c1ccccn1,?,·,?,·,-30%,9%
CCc1ccccc1N(C)S(=O)(=O)c1ccc2c(c1)C(C)(C)C(=O)N2C,·,·,2%,·,·,·
CC(=O)N(CN1C(=O)c2ccccc2C1=O)c1cccc(C)c1,0%,-4%,13%,-4%,2%,-4%
O=C(Nc1cccc(F)c1)c1cc(S(=O)(=O)N2CCOCC2)cs1,-9%,0%,0%,·,-9%,-4%
O=C(CSc1nc(-c2ccccc2Cl)ns1)NCc1ccco1,0%,-4%,?,-7%,0%,2%
CC(C)(C)c1ccc(C(=O)NCCOc2ccccc2F)cc1,0.73µM*,·,0.27µM*,·,?,16%
O=C(/C=C/Nc1ccccc1)c1ccc(Cl)cc1Cl,0.92µM*,·,0.38µM*,·,0.5µM*,0.35µM*
O=C(CC1CCCC1)Nc1ccc(Cl)c(S(=O)(=O)N2CCOCC2)c1,-5%,·,·,·,·,·
CCN(CC)S(=O)(=O)c1ccc2c(c1)N(CC(=O)N(C)Cc1ccccc1)C(=O)CO2,·,·,-8%,-10%,·,·
COc1ccc(C(=O)/C=C/Nc2cccc(C)n2)cc1OC,?,-5%,3.8µM*,13µM*,2µM*,2.2µM*
